# Reference: PubChem BioAssay AID1851 (National Center for Advancing Translational Sciences (NCATS), 2009)
# Screen size: about 16,000 compounds; about 5,100 (32%) were called active. Roughly 25% stayed inconclusive and do not appear here. Some of the results follow. A number with no mark means an inactive call. The call rests on the fitted dose curve; in most records, active means well fitted curve in the direction sought with a large enough effect; inconclusive means small, poorly fitted or top-dose-only effect, or effect the other way; inactive means no such curve, though single readings can be large or run the other way.
# Molecular target: Cytochrome P450 3A4 (Homo sapiens) (UniProt P08684)
# Assay: Cytochrome panel assay with activity outcomes
# Conditions: recombinant CYP, pro-luciferin dealkylation, luminescence, p450-cyp3a4; series mostly up to 57.1 µM; activity, negative = inhibition: at the top concentration
# On the % scale 0 is the no-effect control and ±100 the full control effect.
# Chain of Cytochrome P450 3A4 (Homo sapiens) (P08684 whole entry, looked up): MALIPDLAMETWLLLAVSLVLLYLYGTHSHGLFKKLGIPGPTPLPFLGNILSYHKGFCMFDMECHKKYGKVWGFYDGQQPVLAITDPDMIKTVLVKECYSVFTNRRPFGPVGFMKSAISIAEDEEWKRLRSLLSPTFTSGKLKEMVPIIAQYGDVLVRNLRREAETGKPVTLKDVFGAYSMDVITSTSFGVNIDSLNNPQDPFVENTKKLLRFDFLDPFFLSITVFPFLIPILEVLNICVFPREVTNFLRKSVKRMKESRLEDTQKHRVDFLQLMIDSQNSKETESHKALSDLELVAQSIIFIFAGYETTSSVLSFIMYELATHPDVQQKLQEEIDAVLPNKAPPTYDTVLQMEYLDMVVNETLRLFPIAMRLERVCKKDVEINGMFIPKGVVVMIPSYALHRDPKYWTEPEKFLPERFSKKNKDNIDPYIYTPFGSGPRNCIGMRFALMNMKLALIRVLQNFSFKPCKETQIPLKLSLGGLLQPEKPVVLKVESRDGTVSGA
SMILES,AC50,"activity, negative = inhibition"
COc1cccc(Cn2c(=O)c(-c3ccccc3)nc3cnc(N4CCNCC4)nc32)c1,20 µM (active),
C[C@H]1C[C@H]2[C@H]3CCC4=CC(=O)C=C[C@@]4(C)[C@]3(F)[C@H](O)C[C@]2(C)[C@@]1(O)C(=O)COP(=O)(O)O,,7.91% [at 11.4 µM]
Cc1c(NC(=O)C2CCN(S(=O)(=O)c3ccc(Cl)cc3)CC2)c(=O)n(-c2ccccc2)n1C,7.94 µM (active),
O=C(N/C(=C/c1ccc(Br)cc1)c1nc2ccccc2[nH]1)c1ccco1,1.58 µM (active),
O=C(O)/C=C\C(=O)Nc1ccccn1,,-10.9% [at 11.4 µM]
Cc1nc(S(=O)(=O)N(C)c2ccccc2)c(C#N)c(C)c1Cl,,-23.4%
C[C@](N)(C(=O)O)c1ccc(-c2nn[nH]n2)cc1,,-6.26%
O=C(c1ccco1)N1CCC2(CCN(Cc3ccncc3)CC2)CC1,12.6 µM (active),
COCCN(C(=O)C(C)C)c1nnc(-c2ccc(C)cc2)s1,,12.8%
Cc1ccccc1-c1cncnc1N(C)Cc1ccco1,1.58 µM (active),
Cc1ccccc1-c1nccc(NCCN2CCOCC2)n1,25.1 µM (active),
COc1ccccc1OCc1ccc(C(=O)N(C)C)o1,,4.32% [at 2.29 µM]
c1nc(NCCN2CCOCC2)c2cc(-c3ccc4c(c3)OCO4)ccc2n1,5.01 µM (active),
O=c1c2ccc([N+](=O)[O-])c3cccc(c32)c2nc3ccccc3n12,0.891 µM (active),
CC(C)CCN1CC(C(=O)N2CCN(c3ccc(F)cc3)CC2)CC1=O (stereo not given),,-17.8%
O=C(O)CC(c1ccccc1)n1cnnn1 (stereo not given),,19%
Cc1cc(C=C(C#N)C#N)c(C)n1-c1ccccc1,,5.65%
c1ccc2cc(-c3csnn3)ccc2c1,,16%
CCCOc1ccc(CSC(CC(=O)O)C(=O)O)cc1 (stereo not given),,-9.38%
CN(C)C(=O)c1ccc(-c2ccc3ncnc(NCc4ccccc4)c3c2)cc1,15.8 µM (active),
CNc1nc(-c2cccc(NS(C)(=O)=O)c2)nc2ccccc12,10 µM (active),
C=CCN(CC=C)C(=S)Nc1ccccc1,,-16.5% [at 2.29 µM]
COc1ccc2[nH]cc(CCNc3ccnc(-c4ccccc4C(F)(F)F)n3)c2c1,2 µM (active),

SMILES,AC50,"activity, negative = inhibition"
Cc1cccc(N(CC(=O)N2CCOCC2)S(C)(=O)=O)c1,,-0.837%
COc1cc(CNCc2ccccn2)ccc1OCc1ccc(Cl)cc1Cl,0.501 µM (active),
Clc1ccc(-c2nnc(-c3ccc(Br)cc3)c(N3CCSCC3)n2)cc1,,-17.3%
Cc1ccc2c(c1)-c1c(cnn1CC(=O)O)CO2,,-4.22%
COc1ccc(CNc2ncnc3ccc(-c4ccccc4C#N)cc23)c(OC)c1,1 µM (active),
FC(F)(F)c1ccc(/C=N/N2CCN(Cc3cccc4ccccc34)CC2)cc1,,15.5% [at 2.29 µM]
Cc1c(C(=O)NN2CCN(C)CC2)cccc1[N+](=O)[O-],,-3.79%
Cc1ccc(C(=O)C(OC(=O)CN2C(=O)c3ccccc3C2=O)c2ccccc2)cc1 (stereo not given),7.94 µM (active),
CC[C@H](C)C(=O)O[C@H]1CCC=C2C=C[C@H](C)[C@H](CC[C@@H]3C[C@H](O)CC(=O)O3)[C@H]21,12.6 µM (active),
c1ccc(-c2ccc3c(c2)c2c4n3CCN=C4CCC2)cc1,,-17.2%
COc1ccc(S(=O)(=O)N2CC3C4C=CC(C4)C3C2)cc1 (stereo not given),14.1 µM (active),
O=C(OCc1cccc(F)c1)c1ccc2c(c1)-c1ccccc1C2=O,,-42.1%
COc1ccccc1-c1nc(NCc2cccnc2)c2ccccc2n1,10 µM (active),
CCCn1nc2cc(C(=O)NCCCCc3ccccc3)ccc2c1OCC,15.8 µM (active),
COc1cccc(C2NC(c3cccc(OC)c3O)C(C)C(=O)C2C)c1O (stereo not given),12.6 µM (active),
COc1ccc2[nH]cc(CCNc3cc(-c4ccccc4OC)ncn3)c2c1,6.31 µM (active),
N#Cc1cccc(-c2nccc(NCc3ccccc3)n2)c1,12.6 µM (active),
COc1ccc2c(C)cc(N3CCOCC3)nc2c1,,-8.84%
CCOC(=O)c1ccc(NC(=O)C(=O)NCC2CCCO2)cc1 (stereo not given),,25.4%
CN(C)CCCN=c1c2ccccc2n(C)c2[nH]c(=O)n(C)c(=O)c12,,2.56% [at 11.4 µM]
COc1cccc(=O)c2c(C)n(-c3cc(C)cc(C)c3)c(C)c12,4.47 µM (active),
COc1ccc2[nH]cc(CCNc3ncnc4ccc(-c5cccnc5)cc34)c2c1,1 µM (active),
CCc1noc(C)c1C(=O)Nc1nc(-c2cc(C)ccc2C)c(C)s1,3.55 µM (active),

SMILES,AC50,"activity, negative = inhibition"
CCCN1CCC(=NNC(=O)c2ccc(Br)o2)CC1,,11.6% [at 2.29 µM]
COc1ccc(NC(=O)C2c3cc(OC)c(OC)cc3C(=O)N(C)C2c2cccnc2)cc1OC (stereo not given),25.1 µM (active),
O=C(c1ccc(F)cc1)C1CCN(C(=S)Nc2ccccc2)CC1,10 µM (active),
CSc1nc(C)c(CCOC(=O)c2cccc(C)c2)c(=O)[nH]1,,-7.19%
CC(C)(CO[C@H]1C[C@H]2CC[C@@]1(C)C2(C)C)[N+](=O)[O-],,-5.92% [at 11.4 µM]
COCCN=C1Sc2nc3c(C)cccc3cc2CN1Cc1ccco1,14.1 µM (active),
O=[N+]([O-])c1ccc(/C=N/Nc2cc(Cl)nc(-c3ccccc3)n2)cc1,,-19%
CNS(=O)(=O)c1ccccc1C(=N)c1ccccc1,,-6.85% [at 11.4 µM]
COc1ccc2c(c1)-c1c(sn(-c3ccc(OC)c(OC)c3)c1=S)C(C)(C)N2,,-15.9% [at 2.29 µM]
C[N@+]1(CCC(=O)c2ccccc2)CC[C@H]2CC[C@H](C2)C1,,-5.07% [at 11.4 µM]
c1ccc(SCc2nc3ccccc3[nH]2)cc1,12.6 µM (active),
COc1ccccc1-c1nc(NCCNC(C)=O)c2ccccc2n1,,-27.3%
COc1ccc(-n2c(CNc3ccc(C)cc3)nnc2SCC(=O)Nc2nc(-c3ccccc3)cs2)cc1,3.16 µM (active),
CCCCSC(=S)N(C)C1CCS(=O)(=O)C1 (stereo not given),,-9.97%
O=C(NCCc1c[nH]c2ccccc12)[C@@H]1C[C@H]1[C@@H](NP(=O)(c1ccccc1)c1ccccc1)c1ccccc1,1.26 µM (active),
CN(C)c1ccc(-c2ccc3ncnc(N(C)C)c3c2)cc1,6.31 µM (active),
O=c1c(-c2ccccc2)nc2cnc(N3CCOCC3)nc2n1C1CC1,,7.55%
FC(F)(F)c1ccccc1-c1nc(NC2CCNCC2)c2ccccc2n1,inactive,
COc1ccccc1N/C(=N/S(=O)(=O)c1ccc(C)cc1)c1ccc(Cl)cc1,2.24 µM (active),
O=C(Cn1nc(C(F)F)cc1C(F)F)N/N=C/c1ccc2c(c1)OCO2,5.01 µM (active),
CCCCCCN1Cc2ccccc2C1,,-12.8%
Clc1ccccc1-c1nc(Nc2ccncc2)c2ccccc2n1,3.98 µM (active),
CC(CO)Nc1nc(SCc2ccccc2)nc2sc3c(c12)CCC3 (stereo not given),14.1 µM (active),

SMILES,AC50,"activity, negative = inhibition"
COc1c(/C=N/Nc2nc(N3CCCCC3)nc(N3CCCCC3)n2)cccc1[N+](=O)[O-],3.98 µM (active),
CCN1C(=O)[C@H]2[C@@H]3[C@H](O)C=CC(=O)[C@H]3CC[C@H]2C1=O,,-12.1% [at 11.4 µM]
Cc1ccccc1C(=O)c1cccn1CC(=O)NCc1ccco1,22.4 µM (active),
Cc1sc(NC(=O)c2ccco2)c(C(c2cccnc2)N2CCCC2)c1C (stereo not given),1.58 µM (active),
COc1ccc(N2CC(C(=O)Nc3cc(C)on3)CC2=O)cc1 (stereo not given),,-17.7%
O=C(O)C1CC2(C1)CC(C(=O)O)C2 (stereo not given),,5.16% [at 11.4 µM]
CN(C)CCCN1CCC2(CCC(C(C)(C)C)CC2)CC1,,1.95% [at 11.4 µM]
CC(=O)Nc1cccc(C(=O)OCc2ccc(C(=O)Oc3ccc(Cl)cc3)cc2)c1,,-19.7%
Cc1nc2ccccc2nc(C)c1=NO,,-12.4%
CCOC(=O)c1nnn(-c2nc(OC)nc(N3CCCCC3)n2)c1-c1ccccc1,15.8 µM (active),
O=C(NC(NCc1ccccc1)C(Cl)(Cl)Cl)c1cccnc1 (stereo not given),12.6 µM (active),
Cc1cccc(CNc2nc(-c3cccc(NS(C)(=O)=O)c3)nc3ccccc23)c1,5.01 µM (active),
Cc1ccc(NC(=O)N/C=C/c2ccc(Cl)cc2)cc1,0.0501 µM (active),
CC(C)(C)c1ccc(OCC(=O)NNC(=O)Cc2cccs2)cc1,3.98 µM (active),
O=C(c1ccncc1)N1CCC2(CCN(Cc3nccs3)CC2)CC1,,-16.3%
Cc1ccc2nc(NC(=O)CSc3nc4c(c(=O)n3C)SC(C)C4)sc2c1 (stereo not given),,16.7%
CC(C)C(NS(=O)(=O)c1cccs1)C(=O)NCCN1CCN(c2ccccc2)CC1 (stereo not given),5.01 µM (active),
COC(=O)C1=C(N)N(c2ccccc2C(F)(F)F)C2=C(C(=O)CCC2)C1c1ccc2c(c1)OCO2 (stereo not given),0.316 µM (active),
Cc1ccc2nc(SCC(=O)c3ccc4c(c3)OCO4)[nH]c2c1,2.24 µM (active),
O=[N+]([O-])C(/C=C(\Cl)[N+](=O)[O-])=C1N(Cc2ccc(Cl)nc2)CCN1Cc1ccc(Cl)nc1,14.1 µM (active),
CC(C)CN1CCC2(CC1)CCN(C(=O)c1csnn1)CC2,,-13.7%
